We go through 51 compounds from ChEMBL document CHEMBL3988442, “University of Dundee, Small-Polar-MMV Screening Library” (2021).

The target of test [1] is T1, Aspartate--tRNA(Asp/Asn) ligase (Mycobacterium tuberculosis (strain ATCC 25618 / H37Rv)) (UniProt P9WFW3). Note: in the data most compounds retested in dose-response had high values.
T1 sequence (whole entry): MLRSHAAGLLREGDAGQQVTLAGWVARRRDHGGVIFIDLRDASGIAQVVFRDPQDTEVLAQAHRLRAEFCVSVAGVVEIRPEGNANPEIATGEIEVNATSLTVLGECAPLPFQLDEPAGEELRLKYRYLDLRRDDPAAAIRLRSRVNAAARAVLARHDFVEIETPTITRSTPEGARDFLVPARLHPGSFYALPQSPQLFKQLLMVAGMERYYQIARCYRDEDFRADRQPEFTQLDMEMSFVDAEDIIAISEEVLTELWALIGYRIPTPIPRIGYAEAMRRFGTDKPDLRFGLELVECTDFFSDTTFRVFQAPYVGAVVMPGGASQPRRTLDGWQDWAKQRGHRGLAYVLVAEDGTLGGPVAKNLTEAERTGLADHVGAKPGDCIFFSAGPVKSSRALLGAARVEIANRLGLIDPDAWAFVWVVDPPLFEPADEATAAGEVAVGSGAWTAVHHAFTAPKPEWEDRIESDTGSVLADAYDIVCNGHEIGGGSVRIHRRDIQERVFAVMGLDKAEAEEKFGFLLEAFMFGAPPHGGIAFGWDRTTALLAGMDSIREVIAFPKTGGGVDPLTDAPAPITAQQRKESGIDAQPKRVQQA
Nature of the test: Assay for Asp RNA synthetase-1 from Mycobacterium tuberculosis. It counts as functional. Details: scale not given: direction of the effect not stated beside the values. As to conditions: 30 µM.

Test [2] deals with Shiga toxin 2 (Escherichia coli O157:H7) (UniProt P09385+P09386). Nature of the test: E. coli 0.157:H7 Shiga Toxin SOP - stx2 screening assay. Type of test: functional. The arrangement: scale not given: direction of the effect not stated beside the values. Conditions: 30 µM.

On to `Cc1ccccc1CN1CCC2(COCc3cnc(N(C)C)nc32)C1` (configuration not stated), for which the Percent Effect in test [1] was -3.4%; in test [2], -15.8%.
As to `CCCc1n[nH]cc1C(=O)N1CCC(c2nccn2CCOC)CC1`, the Percent Effect was -6.36% in test [1] and 10% in test [2].
For `CCc1ccccc1-n1nnc(C(=O)O)c1-c1ccccn1`, in that order: 6.47% and -3.21%.
For `Cn1ccnc1CN1CCN(Cc2noc(-c3ccccc3)n2)CC1`, the Percent Effect in test [1] is -2.31%; in test [2] it was -6.06%.
Turning to `CCC(NC(N)=O)c1ccccc1OCC(=O)N1CCCC1` (configuration not stated), the values for the Percent Effect in test [1] and in test [2] were -1.5% and -58.1%, respectively.
On to `O=C(C1CC=CC1)N1CCc2c(COCc3ccncc3)cncc2C1`, for which the results for the Percent Effect in test [1] and in test [2] were -3.81% and -51.1%, respectively.
For `CC(=O)N1CCC(Oc2ccc(Cl)cn2)CC1`, in that order: -6.73% and -4.66%.
For `N#Cc1ccc(C(=O)NCCCNc2ccc(C(F)(F)F)cn2)cc1`, in that order: -4.52% and 28.9%.
For `COCC1c2nnn(CC3CC3)c2CCN1C(=O)Cc1cccs1` (configuration not stated), in that order: 4.11% and -2.97%.
Regarding `Cc1ccc(C(=O)N(C)Cc2cc(Br)cs2)c(=O)[nH]1`, the Percent Effect was 0.749% in test [1] and -3.88% in test [2].
For `COCC1COCCC12CCN(C(=O)CCOc1ccccc1)CC2` (configuration not stated), in that order: 1.23% and 0.928%.
For `Cc1ccsc1[C@@H]1CCN(C(=O)c2cc3ccccc3[nH]2)C[C@H]1O`, the Percent Effect in test [1] is -0.724%; in test [2], -11.7%.
For `CCC(=O)N1CCN(Cc2cc(-c3ccncc3)nn2C)CC1`, in that order: -0.849% and -10.7%.
Consider `CC1N(CC2CC2)C(=O)COC12CCN(Cc1nccs1)CC2` (configuration not stated), for which the Percent Effect is -0.821% in test [1] and -13.9% in test [2].
Regarding `Cc1cnn(C2CCCN(C(=O)c3sccc3-n3cnnn3)C2)c1` (configuration not stated), the Percent Effect in test [1] was -2.01%; in test [2], -40.9%.
`O=C(c1ccc(C2CCCO2)s1)N1Cc2ccccc2C1` (configuration not stated): the Percent Effect is 0.948% in test [1] and -61.8% in test [2].
For `CCn1cc(CN2CCCC(CO)(CCc3ccccc3)C2)c(C)n1` (configuration not stated), in that order: 0.494% and -5.78%.
Regarding `NC(=O)NCCC(=O)NCc1cccnc1N1CCc2ccccc2C1`, the Percent Effect was -1.71% in test [1] and 6.61% in test [2].
For `CN(Cc1ccncc1)CC(c1cccs1)N1CCOCC1` (configuration not stated), in that order: -5.01% and -26%.
For `O=C(NCCNc1ccccn1)N1CCSCC1`, in that order: -5.89% and 16.3%.
Take `O=C(Cn1cc(-c2ccccc2)ncc1=O)Nc1nnc[nH]1`: the Percent Effect in test [1] was -0.342%; in test [2] it was 6.34%.
For `Cn1cnc2c1CCN(Cc1nc(Cc3ccccc3)no1)C2`, in that order: -1.94% and 15.1%.
For `CC(CNC(=O)Nc1ccc(N(C)C)nc1)Cn1cccn1` (configuration not stated), in that order: 5.91% and -40.9%.
For `Cc1ccc(=O)n(CC2(O)CCN(Cc3ccsc3)CC2)n1`, in that order: -3.38% and 12.7%.
For the compound `CC(=O)N1CCC2(CCN(C(=O)c3ccc(Cl)c(C(F)(F)F)c3)CC2)C1`, the Percent Effect in test [1] came out at 4.41%; in test [2], 11.4%.
For the compound `CO[C@H]1CCN(S(=O)(=O)c2cn(C)cn2)[C@H]1Cc1cnn(C)c1`, the figures for the Percent Effect in test [1] and in test [2] were 7.16% and 5.54%, respectively.
For `CNS(=O)(=O)c1cccc(C(C)NCc2nccn2C(C)C)c1` (configuration not stated), in that order: -2.07% and -29.6%.
For the compound `CCC(CC)NC(=O)Cn1nc(C)nc1-c1ccccc1`, the Percent Effect in test [1] is -2.19%; in test [2] it was 23%.
For `CCN(CC)C(=O)c1nnn(-c2ccc(C)cc2)c1C1CC1`, in that order: -1.37% and -1.32%.
For `O=C(COCC1CC1)N1CCCC(n2ccnc2)C1` (configuration not stated), in that order: 0.946% and -26.2%.
As to `Cc1cnc(CN(C)C2CCN(CCc3ccccn3)CC2)cn1`, the Percent Effect in test [1] came out at 4.34%; in test [2], 10.4%.
For `O=C(C1=CCCC1)N1CCO[C@H]2[C@@H](OCC3CC3)CC[C@@H]21`, in that order: 2.53% and -28.7%.
For `Cc1ccccc1C1(CNC(=O)NCCc2nnc3n2CCC3)CC1`, in that order: -1.38% and -0.461%.
For `Cc1ccccc1N1CCN(C(=O)c2ccc[nH]2)C(C)C1` (configuration not stated), the Percent Effect in test [1] is -2.33%; in test [2], 24.5%.
For `O=C(NCCN1CCCCC1)c1nc2ccccc2c(=O)[nH]1`, in that order: -1.02% and -53.5%.
`O=C(CCCNc1ncccn1)N1CCCC(n2cccn2)C1` (configuration not stated): the Percent Effect in test [1] stood at 3.16%; in test [2], 1.16%.
For `Cc1ccc(-c2nc(CCNC(=O)NC3CCN(C)CC3)co2)cc1`, in that order: -3.19% and 3.52%.
With `CN(CC(=O)N1CCCN(Cc2cscn2)CC1)c1cnccn1`, the figures for the Percent Effect in test [1] and in test [2] were -1.02% and -25.9%, respectively.
Take `Cc1cccnc1NC(=O)NC(C)Cn1cccn1` (configuration not stated): the results for the Percent Effect in test [1] and in test [2] were -3.52% and 15.4%, respectively.
For `CN(C)Cc1nnc(C2CCN(c3nccc(N)n3)CC2)n1C1CC1`, in that order: 2.12% and -41.2%.
Take `O=C(NC1CC1)[C@@H]1CCO[C@@H]2CCN(C3CCOCC3)C[C@H]21`: the Percent Effect in test [1] is 5.8%; in test [2] it was -34.3%.
For `CN1CC(c2ccccc2)CC2(CCN(CC(=O)N(C)C)CC2)C1` (configuration not stated), in that order: -3.52% and 15.8%.
For `Cc1nc2ccccc2nc1CN(C)CC1CCCN1c1cccnn1` (configuration not stated), in that order: 1.76% and 22.3%.
On to `CC(C)c1nccn1C1CCCN(C(=O)c2cnc[nH]2)C1` (configuration not stated), for which the Percent Effect in test [1] is -0.983%; in test [2], -3.33%.
For `CN1CCCc2cc(CNC(=O)c3ccncc3)ccc21`, in that order: -7.79% and -75.2%.
For the compound `COCc1ccc(CNC(=O)C2=NN(c3ccccc3)C(=O)CN2)cc1`, the Percent Effect in test [1] is 16.6%; in test [2], -18.1%.
For `CNc1nc2c(s1)C(c1c(F)cccc1Cl)CC(=O)N2` (configuration not stated), in that order: 61.3% and 3.13%.
On to `O=C(COCC1CC1)N1CCCC(n2cccn2)C1` (configuration not stated), for which the results for the Percent Effect in test [1] and in test [2] were 4.67% and -15.2%, respectively.
On to `Cc1ccc(CN2CCc3ncnc(-c4cccnc4)c3CC2)o1`, for which the Percent Effect in test [1] was 4.98%; in test [2], 9.48%.
As for `O=C(CO)N1C[C@H]2CC[C@@H]1CN(C1Cc3ccccc3C1)C2`, the Percent Effect worked out at 7.69% in test [1] and 11.7% in test [2].
As to `O=S(=O)(c1ccccc1)N1CCCCC1c1cc[nH]n1` (configuration not stated), the values for the Percent Effect in test [1] and in test [2] were 4.1% and 62%, respectively.
